From PubChem BioAssay (NCI)
This is part of a sample that, as a whole, favours compounds with a hit. Of some 83,000 tested, about 20% had one in any assay.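 48-hour exposure, single concentration, 96-well plates; percent growth endpoint where 0 means no net growth. Active: below 10.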 Calls of active or inactive are those of the source.

Experiments:
Assay in all cases: NCI-60 one-dose screen, 48 h (100 = growth as untreated, 0 = no growth, -100 = all killed)
Conditions in all cases: 10 µM unless noted
NCI-H23 lung = test system: NCI-H23 lung
NCI-H226 lung = test system: NCI-H226 lung
NCI-H322M lung = test system: NCI-H322M lung
HOP-62 NSCLC = test system: HOP-62 NSCLC
NCI-H460 lung = test system: NCI-H460 lung
HOP-92 NSCLC = test system: HOP-92 NSCLC
NCI-H522 lung = test system: NCI-H522 lung
A549/ATCC NSCLC = test system: A549/ATCC NSCLC
786-0 renal = test system: 786-0 renal
COLO 205 colon = test system: COLO 205 colon
DU-145 prostate = test system: DU-145 prostate
K-562 leukemia = test system: K-562 leukemia
MALME-3M melanoma = test system: MALME-3M melanoma
MDA-MB-231 breast = test system: MDA-MB-231 breast
RXF 393 renal = test system: RXF 393 renal
SF-268 CNS = test system: SF-268 CNS
SF-295 CNS = test system: SF-295 CNS
SF-539 CNS = test system: SF-539 CNS
UACC-257 melanoma = test system: UACC-257 melanoma
M14 melanoma = test system: M14 melanoma

Measured: growth

CCN(CC)CCCC(C)Nc1ccnc2c(OC)cccc12 (stereo not given)
inactive: NCI-H23 lung 106% | NCI-H226 lung 111% | NCI-H322M lung 141% | HOP-62 NSCLC 108% | NCI-H460 lung 125% | HOP-92 NSCLC 130% | NCI-H522 lung 104% | A549/ATCC NSCLC 106% | 786-0 renal 113% | COLO 205 colon 114% | DU-145 prostate 120% | K-562 leukemia 121% | MALME-3M melanoma 142% | MDA-MB-231 breast 107% | RXF 393 renal 135% | SF-268 CNS 124% | SF-295 CNS 109% | SF-539 CNS 116% | UACC-257 melanoma 113% | M14 melanoma 108%

CC(C)[C@@H]1CC[C@]2(C(=O)NCCCCN=C(N)N)CC[C@]3(C)[C@H](CC[C@@H]4[C@@]5(C)CCC(=O)C(C)(C)[C@@H]5CC[C@]43C)[C@@H]12
active: COLO 205 colon 2.37%
inactive: NCI-H23 lung 69.3% | NCI-H226 lung 84.1% | NCI-H322M lung 73.8% | HOP-62 NSCLC 72.6% | NCI-H460 lung 58.9% | HOP-92 NSCLC 57.6% | NCI-H522 lung 19.5% | A549/ATCC NSCLC 80.9% | 786-0 renal 70.7% | DU-145 prostate 81.3% | K-562 leukemia 24.6% | MALME-3M melanoma 19% | MDA-MB-231 breast 74.3% | RXF 393 renal 93.8% | SF-268 CNS 54.8% | SF-295 CNS 102% | SF-539 CNS 69.5% | UACC-257 melanoma 71.1% | M14 melanoma 71.2%

C/C(Cc1ccc(Cl)cc1)=C(\c1ccc(OCCN2CCCCCC2)cc1)c1ccc(OC(=O)Cc2ccccc2)cc1
inactive: NCI-H23 lung 71.3% | NCI-H226 lung 84.1% | NCI-H322M lung 67.3% | HOP-62 NSCLC 85.7% | NCI-H460 lung 18.2% | HOP-92 NSCLC 48.4% | NCI-H522 lung 62.9% | A549/ATCC NSCLC 61.3% | 786-0 renal 65% | DU-145 prostate 75.9% | MALME-3M melanoma 69.5% | MDA-MB-231 breast 82.4% | RXF 393 renal 53.6% | SF-268 CNS 60.2% | SF-295 CNS 90.4% | SF-539 CNS 81.5% | UACC-257 melanoma 89.3% | M14 melanoma 21.8%
active: COLO 205 colon -45.1% | K-562 leukemia 1.27%

COc1cc(/C=C2\CN(C(=O)CCN3CCC(=NO)CC3)C/C(=C\c3cc(OC)c(OC)c(OC)c3)C2=O)cc(OC)c1OC
active: NCI-H23 lung -21.9% | NCI-H226 lung -6.36% | NCI-H322M lung -89.2% | HOP-62 NSCLC -47.2% | NCI-H460 lung -64% | HOP-92 NSCLC -49.2% | NCI-H522 lung -74.7% | A549/ATCC NSCLC 2.51% | 786-0 renal -38.6% | COLO 205 colon -85.8% | DU-145 prostate -94% | K-562 leukemia 6.55% | MALME-3M melanoma -50.4% | MDA-MB-231 breast -73.5% | RXF 393 renal -85.1% | SF-268 CNS -73% | SF-295 CNS -75.4% | SF-539 CNS -60.5% | UACC-257 melanoma -16.9% | M14 melanoma -46.6%

CCc1ccc(C(c2ccc(CC)cc2)C(Cl)(Cl)CCl)cc1
inactive: NCI-H23 lung 92.8% | NCI-H226 lung 101% | NCI-H322M lung 110% | HOP-62 NSCLC 99.1% | NCI-H460 lung 98.8% | HOP-92 NSCLC 55.2% | NCI-H522 lung 83% | A549/ATCC NSCLC 149% | 786-0 renal 84% | COLO 205 colon 100% | DU-145 prostate 110% | K-562 leukemia 106% | MALME-3M melanoma 96.6% | MDA-MB-231 breast 88.7% | RXF 393 renal 131% | SF-268 CNS 93.7% | SF-295 CNS 105% | SF-539 CNS 96.3% | UACC-257 melanoma 110% | M14 melanoma 100%

CC[C@@H](C)OC(=O)c1nn(C(C)=O)c2ccccc12
inactive: NCI-H23 lung 91.6% | NCI-H226 lung 85.1% | NCI-H322M lung 107% | HOP-62 NSCLC 105% | NCI-H460 lung 112% | HOP-92 NSCLC 104% | NCI-H522 lung 87.1% | A549/ATCC NSCLC 90% | 786-0 renal 103% | COLO 205 colon 108% | DU-145 prostate 107% | K-562 leukemia 112% | MALME-3M melanoma 109% | MDA-MB-231 breast 98.8% | RXF 393 renal 99.4% | SF-268 CNS 104% | SF-295 CNS 93.1% | SF-539 CNS 105% | UACC-257 melanoma 101% | M14 melanoma 102%

COc1ccc(-c2nn(-c3ccccc3)cc2/C=C/C(=O)OCc2cn(-c3ccc(F)c(Cl)c3)nn2)cc1
inactive: NCI-H23 lung 72.6% | NCI-H226 lung 80.5% | NCI-H322M lung 92.1% | HOP-62 NSCLC 78.5% | NCI-H460 lung 96.7% | HOP-92 NSCLC 101% | NCI-H522 lung 65.2% | A549/ATCC NSCLC 92.1% | 786-0 renal 101% | COLO 205 colon 104% | DU-145 prostate 97.2% | K-562 leukemia 69.7% | MALME-3M melanoma 59% | MDA-MB-231 breast 56.9% | RXF 393 renal 68.4% | SF-268 CNS 77.4% | SF-295 CNS 97.3% | SF-539 CNS 98.7% | UACC-257 melanoma 92.9% | M14 melanoma 97.6%

COc1ccc(S(=O)(=O)NCCCNc2cc(-c3c(-c4cccc(OC)c4)nc4sccn34)ccn2)cc1
inactive: NCI-H23 lung 59.8% | NCI-H226 lung 37.7% | NCI-H322M lung 67.6% | HOP-62 NSCLC 80.6% | NCI-H460 lung 44.2% | HOP-92 NSCLC 62.1% | NCI-H522 lung 52.7% | A549/ATCC NSCLC 42.9% | 786-0 renal 52.1% | COLO 205 colon 35.8% | DU-145 prostate 46.4% | K-562 leukemia 25.6% | MALME-3M melanoma 66.1% | MDA-MB-231 breast 46.8% | RXF 393 renal 56% | SF-268 CNS 44.9% | SF-295 CNS 40.5% | SF-539 CNS 61.9% | UACC-257 melanoma 53.3% | M14 melanoma 45%

CCCCNP1(NCCCC)=NP(NCCCC)(NCCCC)=NP(NCCCC)(NCCCC)=NP(NCCCC)(NCCCC)=N1
active: NCI-H23 lung -49.6% | NCI-H322M lung 9.1% | NCI-H460 lung -8.78% | HOP-92 NSCLC -24.3% | NCI-H522 lung 7.68% | A549/ATCC NSCLC 0.875% | 786-0 renal -6.24% | COLO 205 colon -26.2% | K-562 leukemia -26.4% | MALME-3M melanoma -18.1% | MDA-MB-231 breast -20.9% | SF-295 CNS -25% | UACC-257 melanoma -22.5%
inactive: NCI-H226 lung 22.4% | HOP-62 NSCLC 10.2% | DU-145 prostate 16.5% | RXF 393 renal 16.5% | SF-268 CNS 25.8% | SF-539 CNS 34% | M14 melanoma 11.8%

Cc1cc(N/N=C/c2nc(-c3ccc(Cl)cc3)oc2C)c2cc(Cl)ccc2n1
inactive: NCI-H23 lung 111% | NCI-H226 lung 98.4% | NCI-H322M lung 79.1% | HOP-62 NSCLC 103% | HOP-92 NSCLC 69.5% | A549/ATCC NSCLC 21.9% | COLO 205 colon 83.7% | DU-145 prostate 34.3% | MDA-MB-231 breast 63.8% | RXF 393 renal 83.3% | SF-268 CNS 74.8% | SF-295 CNS 98.6% | SF-539 CNS 69.5% | UACC-257 melanoma 101%
active: NCI-H460 lung -62.5% | NCI-H522 lung -1.87% | 786-0 renal -39.8% | K-562 leukemia -15.8% | MALME-3M melanoma -14.2% | M14 melanoma 8.84%

C=C1C(=O)O[C@H]2[C@H]1CC/C(Cn1cc(Cn3ccc4cc(Cl)ccc43)nn1)=C\CC[C@@]1(C)O[C@@H]21
inactive: NCI-H23 lung 13.1% | NCI-H226 lung 61.4% | NCI-H322M lung 76.6% | HOP-62 NSCLC 75.7% | NCI-H460 lung 64.2% | A549/ATCC NSCLC 48.5% | SF-268 CNS 18.4% | SF-295 CNS 73.5% | UACC-257 melanoma 28.8%
active: HOP-92 NSCLC -61.6% | NCI-H522 lung -76% | 786-0 renal -71.4% | COLO 205 colon -82.3% | DU-145 prostate 4.94% | K-562 leukemia -29.2% | MALME-3M melanoma -67.1% | MDA-MB-231 breast -51.8% | RXF 393 renal -72.2% | SF-539 CNS -88.6% | M14 melanoma -4.18%

COc1ccc(C/C(C)=C(\c2ccc(Cl)cc2)c2ccc(OCCN3CCCCCC3)cc2)cc1
inactive: NCI-H23 lung 78.8% | NCI-H226 lung 86.1% | NCI-H322M lung 86.8% | HOP-62 NSCLC 97.4% | NCI-H460 lung 70.4% | HOP-92 NSCLC 71.2% | NCI-H522 lung 73.5% | A549/ATCC NSCLC 87.9% | 786-0 renal 86.3% | COLO 205 colon 65.2% | DU-145 prostate 106% | K-562 leukemia 20.7% | MALME-3M melanoma 104% | MDA-MB-231 breast 99.9% | RXF 393 renal 93.1% | SF-268 CNS 88.4% | SF-295 CNS 100% | SF-539 CNS 90.8% | UACC-257 melanoma 94.7% | M14 melanoma 90.2%

O=[N+]([O-])c1cccc(-c2nc3sccn3c2-c2ccnc(NCCNS(=O)(=O)c3ccc(C(F)(F)F)cc3)n2)c1
inactive: NCI-H23 lung 43.3% | NCI-H226 lung 40.3% | NCI-H322M lung 61.8% | HOP-62 NSCLC 73% | NCI-H460 lung 33.4% | HOP-92 NSCLC 44.7% | NCI-H522 lung 34.3% | A549/ATCC NSCLC 31.9% | 786-0 renal 60.3% | COLO 205 colon 37.2% | DU-145 prostate 48.5% | K-562 leukemia 21.8% | MALME-3M melanoma 41.1% | MDA-MB-231 breast 60.2% | RXF 393 renal 56% | SF-268 CNS 39.8% | SF-295 CNS 37.4% | SF-539 CNS 74.5% | UACC-257 melanoma 49.1% | M14 melanoma 37.8%
